The list is not random: actives were taken first. Their share in the collection is about 9.2%.
ELG1 genotoxic: qHTS screen for small molecules that induce genotoxicity in human embryonic kidney (HEK293T) cells expressing luciferase-tagged ELG1; HEK293T ELG1-luciferase reporter, luminescence, 16 h; Potency, µM (doses to about 46 µM), for the others: at the top dose activity change, positive = activation, usual class: activators; actives 1.3% (n = 330,000); note: % of control where 0% means no effect; nearly all actives have a fitted effect of over 60% in size
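DMSO vehicle served as control against compound-treated ELG1-luciferase HEK293T cells; exposure lasted 16 hr at 37 °C and 5% CO2, followed by ONE-Glo luminescence detection after 30 min.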
Rab9 prom act: qHTS Assay for Rab9 Promoter Activators. Potency, µM (titrated, usually from 9.22 µM), inactives show top-dose activation, negative = inhibition, hits mostly activators. actives 2.8% (n = 320,000). Huh7 Rab9 promoter-luciferase reporter, luminescence, 24 h; note: % of control where 0% means no effect; nearly all actives have a fitted effect of over 60% in size
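Rab9 promoter-driven luciferase in stably transfected Huh7 cells; 1500 cells/well rested 2 h, exposed to compound in DMSO for 24 h at 37 °C, 5% CO2. Luminescence read 10 min after adding luciferase reagent at ambient temperature.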
SMN2 splice up: qHTS Assay for Enhancers of SMN2 Splice Variant Expression; HEK293 SMN2-luciferase splicing reporter, luminescence, 30-36 h; Potency, µM (titrated, usually from 46.1 µM), for the others: at the highest dose activity change, positive = activation, hits mostly activators; actives 2.8% (n = 210,000); AID 1458, 2008; note: % of control where 0% means no effect; nearly all actives have a fitted effect of over 55% in size
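HEK293 cells carry an SMN2 minigene-luciferase reporter in which exon 7 inclusion puts luciferase in frame. Cells were seeded at 2000 cells/well, attached for 10-12 hours, then exposed to compounds for 30-36 hours at 37C before ONE-Glo luminescence.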
ELG1 DNA repair: qHTS screen for small molecules that inhibit ELG1-dependent DNA repair in human embryonic kidney (HEK293T) cells expressing luciferase-tagged ELG1 | HEK293T ELG1-luciferase reporter, luminescence, 16 h; DNA damage induced by 5-fluorouridine | Potency, µM (titrated, usually from 46.1 µM), inactives show at the top dose activity change, negative = inhibition, hits mostly inhibitors | actives 2.3% (n = 330,000) | AID 504467, 2011; note: % is set by controls: 0 for no effect and ±100 for the full control effect; nearly all actives have a fitted effect of over 55% in size
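Reporter activity after DNA damage by 5-fluorouridine is monitored. Compound-treated cells incubate 16 hr at 37 °C, then ONE-Glo is added for 30 min before luminescence reading.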
NPC1 promoter act: qHTS Assay for NPC1 Promoter Activators | Huh7 NPC1 promoter luciferase reporter, 24 h | Potency, µM (top dose mostly 9.22 µM), without a hit: at the highest dose activation, actives largely listed as activators | actives 2.4% (n = 320,000) | AID 485313, 2010; note: % of control where 0% means no effect; nearly all actives have a fitted effect of over 60% in size
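Luminescence from an NPC1 promoter-driven luciferase reporter in stably transfected Huh7 cells was measured after 24 h compound treatment at 37 °C, followed by 10 min ambient incubation with luciferase detection reagent.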
FLuc counter: qHTS profiling assay for firefly luciferase inhibitor/activator using purifed enzyme and Km concentrations of substrates (counterscreen for miR-21 project); Luciferin 4-monooxygenase (Photinus pyralis), P08659; actives 6.9% (n = 360,000); Potency, µM (titrated, usually from 57.5 µM), for inactives: at the top dose activity change, negative = inhibition, hits mostly inhibitors; purified FLuc, Km substrates, luminescence inhibition;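 note: plate controls were vehicle for no effect and reference inhibitor for full effect; nearly all actives have a fitted effect of over 55% in size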
Target sequence (P08659 whole entry, looked up): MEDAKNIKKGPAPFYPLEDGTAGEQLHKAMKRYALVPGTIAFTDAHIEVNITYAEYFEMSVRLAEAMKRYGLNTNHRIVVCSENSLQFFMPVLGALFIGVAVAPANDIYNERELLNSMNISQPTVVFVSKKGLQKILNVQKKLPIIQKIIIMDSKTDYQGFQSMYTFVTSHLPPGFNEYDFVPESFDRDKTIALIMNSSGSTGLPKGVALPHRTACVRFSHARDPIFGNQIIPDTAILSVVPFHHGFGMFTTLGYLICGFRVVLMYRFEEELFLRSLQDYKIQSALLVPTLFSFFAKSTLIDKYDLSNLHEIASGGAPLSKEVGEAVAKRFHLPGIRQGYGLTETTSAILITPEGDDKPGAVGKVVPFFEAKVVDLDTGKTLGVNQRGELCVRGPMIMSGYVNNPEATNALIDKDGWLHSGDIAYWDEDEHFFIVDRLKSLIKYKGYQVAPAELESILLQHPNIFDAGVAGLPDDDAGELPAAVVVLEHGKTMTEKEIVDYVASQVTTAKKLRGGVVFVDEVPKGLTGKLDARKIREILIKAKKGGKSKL
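Biochemical qHTS of compounds, final roughly 60 µM downward over six points, against 10 nM purified firefly luciferase using Km concentrations of substrates (10 uM D-luciferin, 10 uM ATP) in Tris acetate pH 7.5 buffer; luminescence output.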
Numbers without * were called inactive; ? = inconclusive; . = not tested or not shown; [ ] = dose if it differs, or a comment. Calls come from the whole dose curve; as a rule, active = well fitted curve in the direction sought with a large enough effect; inconclusive = small, poorly fitted or top-dose-only effect, or another doubt; inactive = no such curve, though single readings can be large; an effect the other way counts as inactive or inconclusive. Potency is the fitted concentration of half-maximal effect.

SMILES | ELG1 genotoxic | Rab9 prom act | SMN2 splice up | ELG1 DNA repair | NPC1 promoter act | FLuc counter
Cc1nn(CC(=O)NCc2cccc(F)c2)c(=O)c2c(C)n(-c3ccc(Cl)cc3)nc12 | . | . | . | . | . | 0%
O=C(Nc1ccc(Cl)c(Cl)c1)c1ccc2c(c1)OCO2 | 4.6µM* | 0.56µM* | . | ? | 0.79µM* | 1.5µM*
COc1cc(NC(=O)c2ccc(OCc3c(C)noc3C)c(OC)c2)cc(OC)c1 | 5% | . | . | 21µM* | . | .
CC(=O)Nc1ccc(NC(=O)c2oc3cc(C)c(C)cc3c2C)cc1 | ? | -5% | -15% | -1% | -1% | -4%
Cc1cc(C)cc(OCCN2CCOCC2)c1 | 0% | 4% | . | 10% | 2% | -2%
COc1cc(OC)c(N(C)S(=O)(=O)c2cccc(C(=O)Nc3nccs3)c2)cc1Cl | -17% | . | . | 23µM* | . | .
CC(NC(=O)c1ccccc1)C(=O)N/N=C/c1cccc([N+](=O)[O-])c1 (stereo unspecified) | 6% | 23% | 11% | ? | 5% | ?
O=C1Cc2c([nH]c3ccc(Br)cc23)-c2ccccc2N1 | . | 0.37µM* | 11µM* | . | 0.52µM* | .
O=C(Nc1nc2ccc(Br)cc2s1)c1ccco1 | ? | 0.63µM* | . | ? | 1.3µM* | 3µM*
CCN(CCCNC(=O)CNC(=O)c1nn(-c2ccc(OC)cc2)c(=O)c2ccccc12)c1cccc(C)c1 | -16% | 4% | . | -24% | -7% | -2%
O=C1NC(=S)S/C1=C\c1ccc2ccccc2c1 | 12% | ? | . | ? | 30% | 9.5µM*
CCOC(=O)c1sc2nccc(N(C)C)c2c1N=CNOCc1c(F)cccc1Cl | -4% | 2% | -10% | 16µM* | -1% | 5%
CC(C)N1CCc2c(sc(NC(=O)c3cc(-c4cccs4)nc4ccccc34)c2C(N)=O)C1 | -10% | -7% | -6% | ? | 0% | -24%
O=C(CCS(=O)(=O)Cc1ccccc1F)NCCc1ccc(Cl)cc1 | 0% | 2% | . | ? | 4% | -2%
Cc1ccc(C)c(NC(=O)CSc2nccn2-c2cccc(C)c2C)c1 | . | . | . | . | . | -20%
Cc1cccc(-n2ncc3c(N4CCN(c5ccccc5)CC4)ncnc32)c1 | . | . | . | . | . | -2%
CC(=O)Nc1ccc(C(=O)N/C(=C/c2ccccc2)C(=O)N2CCCCC2)cc1 | 2% | -1% | . | 12% | 2% | 2%
COc1cccc([C@@H]2Oc3ccc(Br)cc3C(=O)[C@H]2OC(=O)N[C@H](C)C2CCCCC2)c1 | . | . | 1% | . | . | .
CC1CCN(c2nnc(-c3cccs3)c3ccccc23)CC1 | 6% | 8% | -1% | 9% | 0% | 9.5µM*
Cc1ccccc1NC(=O)C1CCN(c2cc(-c3ccccc3)nc3ncnn23)CC1 | -6% | -3% | -69% | 15µM* | -6% | 3%
CCOc1cccc(C(=O)Nc2nnc(-c3ccco3)s2)c1 | ? | 4µM* | 2.8µM* | ? | ? | 4.8µM*
Clc1ccc(-c2csc(Nc3ccccc3)[n+]2Cc2ccco2)c(Cl)c1 | 10% | 2.8µM* | -47% | ? | ? | 12µM*
Cc1ccccc1Nc1c(-c2ccc(N3CCOCC3)cc2)nc2cccc(C)n12 | . | . | 18% | . | . | 1.3µM*
O=C(CCNS(=O)(=O)c1ccccc1)OCC(=O)c1ccc(Cl)cc1 | -4% | -6% | . | ? | 0% | 3%
CCCCOC(=O)Oc1ccc2c(=O)c(Oc3cccc(C)c3)coc2c1 | 25% | 20% | 13µM* | ? | 9% | -15%
COc1ccc(Cl)cc1NC(=O)Cn1cc2c(n1)CCC(C)C2 (stereo unspecified) | . | . | -6% | . | . | -2%
CC1(C)Cc2c(sc3c2c(=N)n(Cc2ccco2)c(=O)n3CC(=O)Nc2ccc(Cl)cc2)CO1 | -4% | -3% | 25% | 21µM* | -1% | 3%
